# A number with no mark means an inactive call.
# Key:
# Assay in all cases: CellTox Green cytotoxicity fluorescence relative to DMSO vehicle (fold of vehicle RFU); higher = more cell death (loss of membrane integrity), active = 2 or more
# CMK = test system: CMK
# Procedure, shortened: (§1)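 MV4-11, CMK and Kasumi-1 cells were seeded at 4.0 × 10^4 cells per well in 96-well black optical-bottom plates, with CellTox Green reagent added at seeding. Single compounds from the Selleckchem apoptosis library, diluted in DMSO, were added at final 0.01, 0.1 and 1 µM (vehicle 0.1% DMSO), then incubated at 37 °C, 5% CO2 and read at 24, 48 and 72 h (Ex 485 nm, Em 520 nm). Cytotoxicity, reflecting loss of membrane integrity, is fluorescence expressed as fold of the DMSO vehicle.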
# Kasumi-1 = test system: Kasumi-1
# Procedure, shortened: as §1
# MV4-11 = test system: MV4-11
# Procedure, shortened: as §1
Structure (SMILES),"CellTox Green cytotoxicity fluorescence (CMK; 0.01 µM, 24 h)","CellTox Green cytotoxicity fluorescence (CMK; 0.01 µM, 48 h)","CellTox Green cytotoxicity fluorescence (CMK; 0.01 µM, 72 h)","CellTox Green cytotoxicity fluorescence (CMK; 0.1 µM, 24 h)","CellTox Green cytotoxicity fluorescence (CMK; 0.1 µM, 48 h)","CellTox Green cytotoxicity fluorescence (CMK; 0.1 µM, 72 h)","CellTox Green cytotoxicity fluorescence (CMK; 1 µM, 24 h)","CellTox Green cytotoxicity fluorescence (CMK; 1 µM, 48 h)","CellTox Green cytotoxicity fluorescence (CMK; 1 µM, 72 h)","CellTox Green cytotoxicity fluorescence (Kasumi-1; 0.01 µM, 24 h)","CellTox Green cytotoxicity fluorescence (Kasumi-1; 0.01 µM, 48 h)","CellTox Green cytotoxicity fluorescence (Kasumi-1; 0.01 µM, 72 h)","CellTox Green cytotoxicity fluorescence (Kasumi-1; 0.1 µM, 24 h)","CellTox Green cytotoxicity fluorescence (Kasumi-1; 0.1 µM, 48 h)","CellTox Green cytotoxicity fluorescence (Kasumi-1; 0.1 µM, 72 h)","CellTox Green cytotoxicity fluorescence (Kasumi-1; 1 µM, 24 h)","CellTox Green cytotoxicity fluorescence (Kasumi-1; 1 µM, 48 h)","CellTox Green cytotoxicity fluorescence (Kasumi-1; 1 µM, 72 h)","CellTox Green cytotoxicity fluorescence (MV4-11; 0.01 µM, 24 h)","CellTox Green cytotoxicity fluorescence (MV4-11; 0.01 µM, 48 h)","CellTox Green cytotoxicity fluorescence (MV4-11; 0.01 µM, 72 h)","CellTox Green cytotoxicity fluorescence (MV4-11; 0.1 µM, 24 h)","CellTox Green cytotoxicity fluorescence (MV4-11; 0.1 µM, 48 h)","CellTox Green cytotoxicity fluorescence (MV4-11; 0.1 µM, 72 h)","CellTox Green cytotoxicity fluorescence (MV4-11; 1 µM, 24 h)","CellTox Green cytotoxicity fluorescence (MV4-11; 1 µM, 48 h)","CellTox Green cytotoxicity fluorescence (MV4-11; 1 µM, 72 h)"
COc1ccc(CCNCc2ccc(OCc3ccc(Cl)nc3)c(OC)c2)cc1OC,0.968,0.978,0.979,0.96,0.955,0.961,0.94,0.968,0.996,0.943,0.942,0.931,0.953,0.936,0.949,0.975,0.987,0.979,,,,,,,,,
CN1CCN(Cc2ccc(Nc3ncc(Cl)c(Nc4ccccc4S(=O)(=O)N(C)C)n3)cc2)CC1,0.958,0.972,0.913,1.07,1.56,1.32,2.06 (active),2.42 (active),1.62,0.957,0.97,0.961,0.997,1.34,1.49,1.47,1.66,1.72,0.95,0.961,0.975,1.14,1.93,2.27 (active),1.42,2.4 (active),2.55 (active)
CC(C)[C@H](CO)Nc1nc(Nc2cccc(Cl)c2)c2ncn(C(C)C)c2n1 [Purvalanol A],0.988,1,1,0.992,1,0.965,0.987,1.02,1.02,0.997,0.989,0.974,0.983,0.965,0.974,0.928,0.948,0.923,,,,,,,,,
O=C(COc1ccc(Cl)cc1)NC1CCC(NC(=O)COc2ccc(Cl)cc2)CC1 (stereo unspecified),0.999,0.971,0.929,0.975,0.97,0.973,0.971,1.02,1.01,1.02,0.993,0.987,0.991,0.965,0.954,0.966,0.962,0.961,,,,,,,,,
CCCCCCCCCCCC1=C(O)C(=O)C=C(O)C1=O [Embelin],1.03,1.04,1.09,0.994,0.99,0.973,0.986,1.04,1.05,0.991,0.988,0.992,1.01,0.999,0.996,1.02,1.03,1.04,,,,,,,,,
CCOC(=O)c1[nH]c2cc(Cl)ccc2c1C(C(=O)NC(C)(C)C)N(C=O)Cc1ccc(Cl)cc1 (stereo unspecified),0.996,0.985,1,0.958,0.958,0.962,0.96,0.971,0.87,1.06,1.01,1,0.989,0.982,1,0.977,0.971,0.97,,,,,,,,,
CC1(C)CC[C@]2(NC(=O)C(C)(F)F)CC[C@]3(C)[C@H](C(=O)C=C4[C@@]5(C)C=C(C#N)C(=O)C(C)(C)[C@@H]5CC[C@]43C)[C@@H]2C1 [Omaveloxolone],0.972,0.97,1,0.98,0.952,0.762,2.13 (active),2.33 (active),1.56,0.94,0.95,0.898,0.971,1,0.946,1.11,1.34,1.34,0.94,0.94,0.966,0.943,0.997,1.1,1.23,2.12 (active),2.24 (active)
CC(C)c1ccccc1Cc1cc(C(=O)Nc2ccc(S(=O)(=O)c3ccccc3C(C)(C)C)cc2)c(O)c(O)c1O,0.947,0.942,0.932,0.932,0.922,0.947,0.924,1.51,1.6,0.977,0.911,0.915,0.951,0.94,0.932,0.94,0.909,0.919,0.952,0.952,0.957,0.956,0.944,0.945,0.933,1.16,1.84
C=CCc1cccc(/C=N/NC(=O)CN2CCN(Cc3ccccc3)CC2)c1O,0.917,0.909,0.921,0.92,0.917,0.953,0.913,0.937,1.06,1,0.934,0.93,0.918,0.918,0.918,0.916,0.914,0.892,0.974,0.955,0.955,0.95,0.951,0.957,0.904,1.07,1.31
CCCCNc1ncc2c(-c3ccc(CN4CCN(C)CC4)cc3)cn([C@H]3CC[C@H](O)CC3)c2n1,0.987,0.978,1,1.07,1.31,1.32,1.13,1.75,1.98,1.06,1.01,1.02,1.05,1.18,1.32,1.1,1.62,1.93,,,,,,,,,
CN[C@@H](C)C(=O)N[C@H](C(=O)N1CCC[C@H]1C(=O)Nc1snnc1-c1ccccc1)C1CCCCC1,0.986,0.984,0.983,1.01,1,1.02,1.01,1.02,0.959,0.983,0.949,0.94,1.01,1.03,1.07,0.988,1.04,1.1,,,,,,,,,
COC(=O)[C@H](CCSC)NC(=O)c1ccc(NC[C@@H](N)CS)cc1-c1ccccc1,0.934,0.924,0.941,0.896,0.897,0.941,0.938,0.978,1.04,0.974,0.922,0.926,0.932,0.927,0.924,0.941,0.973,0.997,0.942,0.936,0.953,0.947,0.943,0.932,0.927,0.931,0.944
COc1nc(-c2ccc3c(c2)OCO3)n(-c2ccc(NC(=O)CSc3ccccc3)cc2)n1 [SecinH3],1.03,1.04,1.05,0.992,0.997,0.985,0.996,1.01,1.01,1.02,1.03,1.04,1.02,1.02,1.01,0.941,0.989,1.02,1.02,1.02,1.02,1.01,1.01,1,1,1.03,1.05
Nc1ccccc1NC(=O)c1cnccn1,0.987,0.99,0.976,0.967,0.987,1.02,0.965,1.02,1.11,0.967,0.96,0.904,0.988,0.995,0.988,0.932,1,1.06,,,,,,,,,
